Screening results from PubChem.
HepG2 viability – qHTS for Inhibitors of TGF-b: Cytotox Counterscreen; HepG2 CAGA-GFP viability, ATP luminescence, 18 h; Potency, µM (top dose mostly 46.1 µM), usual class: cytotoxic; 410,000 compounds, 0.76% hits; AID 588856, 2011
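CellTiter-Glo luminescence gave cytotoxicity after 18 hours at 37 degrees C. The cells were HepG2 CAGA-GFP in 1% FBS DMEM, stimulated with 500 pg/mL TGF-beta after compound addition. %Activity was normalised to no-cell wells (complete cell-killing) and DMSO (no toxicity), and curves were fitted and classified.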
HT1080 IDH1KD tx – qHTS for induction of synthetic lethality in tumor cells producing 2HG: qHTS for the HT-1080-IDH1KD cell line | 360,000 compounds, 2% hits | HT-1080 IDH1 knockdown viability, ATP luminescence, 48 h | Potency, µM (top dose mostly 46.1 µM), actives largely listed as cytotoxic
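% activity derives from luminescence (CellTiter-Glo), normalised to DMSO and no-cell wells. HT-1080-IDH1KD cells, 750/well, had 48 h compound exposure at 37 °C.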
KB-3-1 tox – qHTS assay for MDR1-selective chemotherapeutics: Primary screen using the parental adenocarcinoma cell KB-3-1; KB-3-1 viability, CellTiter-Glo ATP luminescence, 72 h; Potency, µM (titrated, usually from 46.1 µM), hits mostly cytotoxic; 400,000 compounds, 1.4% hits; further: nearly all actives have a fitted effect of over 60% in size
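Screening of KB-3-1 cells (DMEM, 10% FBS, phenol-red free) ran from lowest to highest compound concentration; after 72 h at 37 °C viability was read luminescently and curves fitted.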
TGFb SMAD3 inh – qHTS for Inhibitors of TGF-b; HepG2 CAGA-GFP TGF-b/SMAD3 reporter, GFP fluorescence, 18 h; TGF-beta stimulated, 500 pg/mL final; Potency, µM (titrated, usually from 46.1 µM), usual class: inhibitors; 410,000 compounds, 1.2% hits; AID 588855, 2011; further: nearly all actives have a fitted effect of over 65% in size
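Read-out: total well GFP (ex488/em500-530) summed from mean per-cell fluorescence. Cells: HEPG2 CAGA-GFP, 1% FBS DMEM, 18 h at 37 degrees C with 500 pg/mL final TGF-beta. Unstimulated wells served as the full-inhibition control; stimulated DMSO wells = 0%.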
HT1080-NT tox – qHTS for induction of synthetic lethality in tumor cells producing 2HG: qHTS for the HT-1080-NT fibrosarcoma cell line | HT-1080-NT fibrosarcoma viability, CellTiter-Glo ATP luminescence, 48 h | Potency, µM (highest dose often 46.1 µM), actives largely listed as cytotoxic | 360,000 compounds, 1.6% hits;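 further: NT is the 2HG producing partner of a matched IDH1 knockdown line; nearly all actives have a fitted effect of over 55% in size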
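Viability by CellTiter-Glo luminescence after 48 h compound exposure at 37C of HT-1080-NT cells (750/well, RPMI, 5% FBS). % activity scaled between DMSO wells and medium-only wells, then curve-fitted and categorized by curve class.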
KB-V1 cytotox – qHTS assay for MDR1-selective chemotherapeutics: Primary screen using the drug-selected MDR subline cells KB-V1. AID 1347076, 2019. 400,000 compounds, 3.4% hits. Potency, µM (top dose mostly 46.1 µM), hits mostly cytotoxic. KB-V1 MDR cells viability, CellTiter-Glo, 72 h; further: nearly all actives have a fitted effect of over 60% in size
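KB-V1 MDR subline cells in DMEM (phenol-red free, 10% FBS) exposed to compounds in qHTS concentration series for 72 h at 37 degrees C. Viability read by CellTiter-Glo luminescence; concentration-effect curves fitted after normalization and correction.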
Large screens that a line does not name were inactive; ! = not active in a repeat. Shown are actives, neighbours in structure and some others; about 6.6% of the full set was active somewhere. The call rests on the fitted dose curve; in most records, active means well fitted curve in the direction sought with a large enough effect; inconclusive means small, poorly fitted or top-dose-only effect, or another doubt; inactive means no such curve, though single readings can be large; an effect the other way counts as inactive or inconclusive.

Cc1ccc(NC(=O)Cc2nnc(SCC(=O)NC3CCCC3)n2C)cc1	KB-V1 cytotox inconclusive
O=C(NNC(=S)NC1CCCCC1)c1sc2ccccc2c1Cl	HT1080 IDH1KD tx inconclusive, TGFb SMAD3 inh inconclusive, HT1080-NT tox inconclusive, KB-V1 cytotox 18µM
Fc1ccc(-n2ncc3c(N4CCC(Cc5ccccc5)CC4)ncnc32)cc1	KB-V1 cytotox inconclusive (no result: HT1080 IDH1KD tx, HT1080-NT tox)
Cc1c(CN(C)C)c2c(n1Cc1ccccc1)C(=O)c1ccc(Br)cc1-2	HepG2 viability 18µM, HT1080 IDH1KD tx inconclusive, KB-3-1 tox inconclusive, TGFb SMAD3 inh inconclusive, HT1080-NT tox 18µM, KB-V1 cytotox 23µM
CCCCOc1ncnc2c1[nH]c1ccc(C)cc12	HT1080 IDH1KD tx 4.6µM, KB-3-1 tox inconclusive, HT1080-NT tox inconclusive, KB-V1 cytotox 7.3µM
COc1ccc(NC(=O)CCC(=O)Nc2ccc3nc(N4CCOCC4)cc(C)c3c2)c(OC)c1	none
CCOC(=O)c1ccccc1NC(=O)N1CCN2CCCCC2C1 (centres undefined)	TGFb SMAD3 inh inconclusive (no result: HT1080 IDH1KD tx, KB-3-1 tox, HT1080-NT tox, KB-V1 cytotox)
NC(=O)c1c(NC(=O)C2CCCO2)sc2c1CCCC2 (centres undefined)	KB-V1 cytotox 14.6µM!
COc1cc(C(=O)N2CCN(c3cccc(C(F)(F)F)c3)CC2)ccc1OCC(=O)N1CCOCC1	KB-V1 cytotox 18.4µM
COc1ccccc1NC(=O)c1sc(-c2ccc(Cl)cc2)cc1N	none (no result: HT1080 IDH1KD tx, KB-3-1 tox, HT1080-NT tox, KB-V1 cytotox)
NS(=O)(=O)c1cccc(NS(=O)(=O)c2ccc(/C=C/C(=O)O)cc2)c1	HepG2 viability 13µM
CCn1c(SCC(=O)c2ccccc2)nnc1-c1cc2cc(Br)ccc2o1	KB-3-1 tox inconclusive, KB-V1 cytotox 18µM
O=C(Cn1ncc2c3ccccc3n(Cc3cccc(Cl)c3)c2c1=O)N1CCCCCC1	none (no result: HT1080 IDH1KD tx, HT1080-NT tox)
CC1(C)Cc2nc3oc4c(N(CCO)Cc5ccccc5)ncnc4c3cc2CO1	KB-V1 cytotox 14.6µM
O=C(CCCCCn1c(=O)c2sccc2n(CC(=O)Nc2ccccc2F)c1=O)NCc1ccc2c(c1)OCO2	none (no result: HT1080 IDH1KD tx, KB-3-1 tox, HT1080-NT tox, KB-V1 cytotox)
C=CCOC(=O)C1=C(C)OC(N)=C(C#N)C1c1ccccc1F (centres undefined)	none
COc1cc(Cl)c(C)cc1NC(=O)c1cnc2c(-c3cccc(C)c3)c(C)nn2c1C	none (no result: HT1080 IDH1KD tx, HT1080-NT tox)
O=S1(=O)CCN(CCCCc2ccccc2)CC1	none
CN(C)c1ccc(CN(C(=O)C2COc3ccccc3O2)C2CCS(=O)(=O)C2)cc1 (centres undefined)	KB-V1 cytotox 18µM
CCCNC(=O)Cn1c(SCc2ccccc2C)nc2ccncc21	KB-3-1 tox inconclusive, KB-V1 cytotox inconclusive (no result: HT1080 IDH1KD tx, HT1080-NT tox)
CCCCCCOc1ccc(C2C(=O)N(C3CCCCC3)CC(=O)N2CCC)cc1 (centres undefined)	none (no result: HT1080 IDH1KD tx, KB-3-1 tox, HT1080-NT tox, KB-V1 cytotox)
C=CCc1ccccc1OCCSc1nc(-c2ccccc2F)nc2cc(=O)[nH]n12	TGFb SMAD3 inh 18µM (no result: HT1080 IDH1KD tx, HT1080-NT tox)
N#Cc1c(NC(=O)CSc2nnnn2C2CCCCC2)sc2c1CCCC2	KB-V1 cytotox 23.1µM
COc1ccc(Cn2c(C(=O)O)c(CNCc3ccc(C)o3)c3ccc(OC)cc32)cc1	KB-3-1 tox 8.2µM, TGFb SMAD3 inh inconclusive (no result: HT1080 IDH1KD tx, HT1080-NT tox)
CCCC[n+]1ccn(-c2nc3ccccc3nc2[N-]S(=O)(=O)c2ccccc2)c1	none
NC(=O)[C@H]1CC2(CC(c3cccc(NC(=O)COc4ccc(Cl)cc4)c3)=NO2)CN1C(=O)c1ccccc1C(=O)c1ccccc1 (some centres undefined)	KB-3-1 tox 21µM, TGFb SMAD3 inh inconclusive
CCCS(=O)(=O)NC(=O)C1(C)CCCN(C(=O)c2cc(OC)c(OC)c(OC)c2)C1 (centres undefined)	none
COc1ccc(CCNC(=O)c2nc(SCc3ccc(F)cc3)ncc2Cl)cc1OC	TGFb SMAD3 inh inconclusive (no result: HT1080 IDH1KD tx, KB-3-1 tox, HT1080-NT tox, KB-V1 cytotox)
COc1ccc(-c2ccc(CNc3ccc4[nH]c(=O)[nH]c4c3)o2)cc1Cl	none (no result: HT1080 IDH1KD tx, HT1080-NT tox)
COc1cccc(C(=O)NNC(=S)NC2CCCCC2)c1	KB-V1 cytotox 23µM
CC1(C)CC(=O)c2cc(OCC(=O)N3CCCCCC3)ccc2O1	KB-V1 cytotox 18µM
Fc1ccccc1NC(=S)Nc1cccc2cnccc12	KB-3-1 tox inconclusive, KB-V1 cytotox 23µM
